What all share (test): DAPPL (digital affinity profiling via proximity ligation, sequencing); 10 mM Tris-HCl pH 7.5, 50 mM NaCl, 1 mM DTT, 4% glycerol, room temperature, 30 min; GST-TFs on glutathione beads, 16-mer random dsDNA library, 0.1% formaldehyde crosslink after washing; high values mean tight binding
One test addresses T1, FLI1 (Homo sapiens, UniProt Q01543 1-452).
T1 sequence: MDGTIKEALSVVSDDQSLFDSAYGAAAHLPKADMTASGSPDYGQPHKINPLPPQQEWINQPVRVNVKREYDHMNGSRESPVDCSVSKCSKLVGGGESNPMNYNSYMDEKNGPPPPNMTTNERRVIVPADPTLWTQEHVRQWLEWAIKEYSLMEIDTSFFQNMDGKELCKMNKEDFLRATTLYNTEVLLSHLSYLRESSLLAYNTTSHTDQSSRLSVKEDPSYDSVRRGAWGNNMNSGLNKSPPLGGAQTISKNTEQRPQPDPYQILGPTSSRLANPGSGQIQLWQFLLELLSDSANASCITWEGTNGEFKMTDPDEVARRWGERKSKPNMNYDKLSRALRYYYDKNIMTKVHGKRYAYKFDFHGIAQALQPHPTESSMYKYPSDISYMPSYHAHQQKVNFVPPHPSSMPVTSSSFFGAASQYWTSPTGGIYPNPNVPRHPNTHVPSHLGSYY
The conditions noted are these: protein: recombinant; tags: N-terminal GST; dsDNA, one strand shown. The essentials:
(§1)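 Each value of binding signal is a hexamer's read frequency for a factor divided by the same hexamer's frequency in the tag-only sample. Barcoded, bead-captured GST fusions of human transcription factors made in yeast were pooled with that sample and incubated with 200 nmole of a random double-stranded 16-mer DNA library in Tris/NaCl/DTT/glycerol buffer at room temperature for 30 min. Washing, 0.1% formaldehyde crosslinking, proximity ligation, PCR and Illumina NextSeq500 sequencing followed.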

A further test has as its target T2, ELK1 (Homo sapiens, UniProt P19419 1-428).
T2 sequence: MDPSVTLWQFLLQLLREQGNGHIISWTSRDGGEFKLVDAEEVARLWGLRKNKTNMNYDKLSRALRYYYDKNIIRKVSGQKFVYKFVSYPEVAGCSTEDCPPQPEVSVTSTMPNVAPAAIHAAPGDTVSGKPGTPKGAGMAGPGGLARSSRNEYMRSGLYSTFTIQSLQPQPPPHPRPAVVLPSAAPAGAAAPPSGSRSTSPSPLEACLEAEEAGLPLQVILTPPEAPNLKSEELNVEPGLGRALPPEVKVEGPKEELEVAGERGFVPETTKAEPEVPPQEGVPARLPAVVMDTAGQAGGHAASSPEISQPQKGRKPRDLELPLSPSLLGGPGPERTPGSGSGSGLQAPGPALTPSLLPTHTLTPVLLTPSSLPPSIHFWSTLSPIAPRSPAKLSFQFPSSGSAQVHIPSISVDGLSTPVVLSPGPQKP
The conditions noted are these: protein: recombinant; tags: N-terminal GST; dsDNA, one strand shown. Put shortly: as §1

The next test concerns the target T3, GABPA (Homo sapiens, UniProt Q06546 1-454).
T3 sequence: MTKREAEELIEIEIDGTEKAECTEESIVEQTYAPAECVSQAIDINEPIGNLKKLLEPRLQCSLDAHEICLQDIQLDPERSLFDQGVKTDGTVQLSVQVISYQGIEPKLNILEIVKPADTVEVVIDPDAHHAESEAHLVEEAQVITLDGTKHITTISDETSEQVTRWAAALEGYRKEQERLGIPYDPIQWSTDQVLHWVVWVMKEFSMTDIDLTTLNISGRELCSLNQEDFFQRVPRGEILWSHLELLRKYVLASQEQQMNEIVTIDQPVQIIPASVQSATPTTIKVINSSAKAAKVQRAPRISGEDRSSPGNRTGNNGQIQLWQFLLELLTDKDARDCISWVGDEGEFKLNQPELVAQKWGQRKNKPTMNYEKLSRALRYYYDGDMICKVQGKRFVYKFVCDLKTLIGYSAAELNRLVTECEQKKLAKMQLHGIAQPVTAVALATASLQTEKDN
To be noted: protein: recombinant; tags: N-terminal GST; dsDNA, one strand shown. Put shortly: as §1

A further test addresses T4, ERG (Homo sapiens, UniProt P11308 1-479).
T4 sequence: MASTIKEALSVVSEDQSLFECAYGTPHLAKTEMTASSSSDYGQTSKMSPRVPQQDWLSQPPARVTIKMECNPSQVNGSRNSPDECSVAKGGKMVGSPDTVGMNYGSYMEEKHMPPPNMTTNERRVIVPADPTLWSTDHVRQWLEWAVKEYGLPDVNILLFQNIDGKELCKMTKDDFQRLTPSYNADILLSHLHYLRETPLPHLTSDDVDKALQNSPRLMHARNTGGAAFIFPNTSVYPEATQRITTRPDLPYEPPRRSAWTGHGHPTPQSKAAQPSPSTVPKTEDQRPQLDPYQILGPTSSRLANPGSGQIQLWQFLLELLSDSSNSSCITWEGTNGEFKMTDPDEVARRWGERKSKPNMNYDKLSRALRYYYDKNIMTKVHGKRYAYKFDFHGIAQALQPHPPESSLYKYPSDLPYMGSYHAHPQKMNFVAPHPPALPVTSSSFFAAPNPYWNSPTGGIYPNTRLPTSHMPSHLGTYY
The conditions noted are these: protein: recombinant; tags: N-terminal GST; dsDNA, one strand shown. Put shortly: as §1

Another test concerns the target ELF1 (Homo sapiens, UniProt P32519 1-619). The conditions noted are these: protein: recombinant; tags: N-terminal GST; dsDNA, one strand shown. Put shortly: as §1
In another test the target is T5, EHF (Homo sapiens, UniProt Q9NZC4 1-300).
T5 sequence: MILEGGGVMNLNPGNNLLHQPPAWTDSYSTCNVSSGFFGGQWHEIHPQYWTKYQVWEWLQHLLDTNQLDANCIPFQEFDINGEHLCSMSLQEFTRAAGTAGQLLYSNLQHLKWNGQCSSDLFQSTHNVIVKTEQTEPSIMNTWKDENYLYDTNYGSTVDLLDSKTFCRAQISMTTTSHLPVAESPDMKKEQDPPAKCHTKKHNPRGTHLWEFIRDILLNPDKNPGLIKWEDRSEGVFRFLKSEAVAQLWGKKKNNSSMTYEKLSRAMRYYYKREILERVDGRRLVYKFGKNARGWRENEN
To be noted: protein: recombinant; tags: N-terminal GST; dsDNA, one strand shown. Put shortly:
as §1

Another test addresses SPI1 (Homo sapiens, UniProt P17947 1-270). To be noted: protein: recombinant; tags: N-terminal GST; dsDNA, one strand shown. Put shortly: as §1
A further test concerns the target SPIB (Homo sapiens, UniProt Q01892 1-262). The conditions noted are these: protein: recombinant; tags: N-terminal GST; dsDNA, one strand shown. Put shortly:
as §1

Another test deals with T6, ELK3 (Homo sapiens, UniProt P41970 1-407).
T6 sequence: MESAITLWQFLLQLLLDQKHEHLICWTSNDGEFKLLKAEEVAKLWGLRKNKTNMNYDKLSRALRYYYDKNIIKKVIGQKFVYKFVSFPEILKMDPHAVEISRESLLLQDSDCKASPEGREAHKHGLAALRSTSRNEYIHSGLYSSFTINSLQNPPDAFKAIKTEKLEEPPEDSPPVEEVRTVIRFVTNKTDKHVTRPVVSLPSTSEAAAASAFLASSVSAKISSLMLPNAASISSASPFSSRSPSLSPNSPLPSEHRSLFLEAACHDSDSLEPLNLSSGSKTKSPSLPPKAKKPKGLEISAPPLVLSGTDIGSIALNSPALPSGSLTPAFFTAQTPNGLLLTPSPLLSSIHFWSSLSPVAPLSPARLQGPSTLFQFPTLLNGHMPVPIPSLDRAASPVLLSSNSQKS
The conditions noted are these: protein: recombinant; tags: N-terminal GST; dsDNA, one strand shown. The essentials:
as §1

Another test addresses T7, FEV (Homo sapiens, UniProt Q99581 1-238).
T7 sequence: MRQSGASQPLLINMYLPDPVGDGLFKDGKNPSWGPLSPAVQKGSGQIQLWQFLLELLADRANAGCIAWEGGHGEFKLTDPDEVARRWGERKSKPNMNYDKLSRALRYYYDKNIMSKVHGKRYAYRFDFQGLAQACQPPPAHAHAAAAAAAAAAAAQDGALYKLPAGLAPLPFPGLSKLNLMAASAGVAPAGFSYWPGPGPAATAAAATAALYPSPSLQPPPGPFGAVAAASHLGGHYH
The conditions noted are these: protein: recombinant; tags: N-terminal GST; dsDNA, one strand shown. Put shortly: as §1

In another test the target is ETV5 (Homo sapiens, UniProt P41161 1-510). The conditions noted are these: protein: recombinant; tags: N-terminal GST; dsDNA, one strand shown. The essentials:
as §1

A further test addresses HSF1 (Homo sapiens, UniProt Q00613 1-529). To be noted: protein: recombinant; tags: N-terminal GST; chain copies: 3; dsDNA, one strand shown. The essentials:
as §1

For another test, the target named is ELF4 (Homo sapiens, UniProt Q99607 1-663). To be noted: protein: recombinant; tags: N-terminal GST; dsDNA, one strand shown. The essentials: as §1
ELF4, sequence (Q99607 whole entry): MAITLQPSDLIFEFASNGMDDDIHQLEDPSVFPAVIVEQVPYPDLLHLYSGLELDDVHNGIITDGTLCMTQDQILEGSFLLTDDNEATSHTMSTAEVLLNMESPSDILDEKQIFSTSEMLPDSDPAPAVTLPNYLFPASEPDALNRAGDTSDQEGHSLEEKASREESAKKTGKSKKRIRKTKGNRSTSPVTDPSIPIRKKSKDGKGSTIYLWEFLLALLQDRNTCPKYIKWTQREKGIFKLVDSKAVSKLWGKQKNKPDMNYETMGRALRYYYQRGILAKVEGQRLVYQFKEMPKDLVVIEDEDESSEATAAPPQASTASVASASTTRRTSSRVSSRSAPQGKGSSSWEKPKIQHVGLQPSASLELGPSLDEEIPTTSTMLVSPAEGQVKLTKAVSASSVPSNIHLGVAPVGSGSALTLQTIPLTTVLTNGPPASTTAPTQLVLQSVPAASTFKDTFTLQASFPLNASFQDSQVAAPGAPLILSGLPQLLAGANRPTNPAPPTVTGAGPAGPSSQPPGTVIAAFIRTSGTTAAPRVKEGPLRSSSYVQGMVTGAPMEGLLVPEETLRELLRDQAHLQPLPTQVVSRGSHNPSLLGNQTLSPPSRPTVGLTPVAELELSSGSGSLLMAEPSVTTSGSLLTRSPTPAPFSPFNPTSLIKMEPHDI
The next test has as its target T8, ELK4 (Homo sapiens, UniProt P28324-2 1-405).
T8 sequence: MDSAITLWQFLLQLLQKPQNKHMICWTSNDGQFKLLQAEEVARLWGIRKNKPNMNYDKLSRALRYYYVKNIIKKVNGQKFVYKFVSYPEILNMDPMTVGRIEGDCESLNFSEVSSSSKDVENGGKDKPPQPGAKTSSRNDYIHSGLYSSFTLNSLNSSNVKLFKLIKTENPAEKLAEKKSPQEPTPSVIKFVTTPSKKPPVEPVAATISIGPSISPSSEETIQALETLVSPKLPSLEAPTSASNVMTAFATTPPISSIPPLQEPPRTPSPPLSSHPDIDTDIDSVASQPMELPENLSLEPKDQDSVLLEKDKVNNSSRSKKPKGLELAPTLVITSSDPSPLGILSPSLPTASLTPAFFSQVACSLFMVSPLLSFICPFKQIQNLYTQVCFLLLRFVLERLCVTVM
To be noted: protein: recombinant; tags: N-terminal GST; dsDNA, one strand shown. The essentials:
as §1

Another test concerns the target T9, ELF3 (Homo sapiens, UniProt P78545 1-371).
T9 sequence: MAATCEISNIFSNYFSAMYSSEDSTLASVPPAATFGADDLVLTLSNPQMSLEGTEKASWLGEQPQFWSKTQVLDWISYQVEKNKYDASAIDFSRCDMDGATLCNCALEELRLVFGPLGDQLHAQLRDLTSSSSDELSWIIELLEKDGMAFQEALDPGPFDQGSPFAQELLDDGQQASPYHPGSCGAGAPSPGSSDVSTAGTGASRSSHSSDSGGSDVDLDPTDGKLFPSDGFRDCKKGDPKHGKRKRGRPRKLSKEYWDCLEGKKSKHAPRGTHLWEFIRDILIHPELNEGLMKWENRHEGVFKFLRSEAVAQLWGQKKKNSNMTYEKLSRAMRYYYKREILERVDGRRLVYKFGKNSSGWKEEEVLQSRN
The conditions noted are these: protein: recombinant; tags: N-terminal GST; dsDNA, one strand shown. The essentials:
as §1

In the next test the target is CRX (Homo sapiens, UniProt O43186 1-299). To be noted: protein: recombinant; tags: N-terminal GST; dsDNA, one strand shown. Put shortly:
as §1

The next test concerns the target ETV1 (Homo sapiens, UniProt P50549 1-477). To be noted: protein: recombinant; tags: N-terminal GST; dsDNA, one strand shown. The essentials: as §1
Another test deals with T10, ETV2 (Homo sapiens, UniProt O00321 1-342).
T10 sequence: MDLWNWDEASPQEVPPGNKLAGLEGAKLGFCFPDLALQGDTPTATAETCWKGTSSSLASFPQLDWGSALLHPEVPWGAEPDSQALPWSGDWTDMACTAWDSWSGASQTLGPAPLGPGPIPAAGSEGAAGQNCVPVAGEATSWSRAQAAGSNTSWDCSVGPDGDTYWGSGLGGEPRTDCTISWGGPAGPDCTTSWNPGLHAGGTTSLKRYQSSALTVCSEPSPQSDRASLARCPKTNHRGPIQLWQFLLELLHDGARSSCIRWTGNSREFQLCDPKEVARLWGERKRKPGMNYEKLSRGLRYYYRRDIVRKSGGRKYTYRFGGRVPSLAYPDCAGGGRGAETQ
The conditions noted are these: protein: recombinant; tags: N-terminal GST; dsDNA, one strand shown. The essentials:
as §1

HSF1, sequence (Q00613 whole entry): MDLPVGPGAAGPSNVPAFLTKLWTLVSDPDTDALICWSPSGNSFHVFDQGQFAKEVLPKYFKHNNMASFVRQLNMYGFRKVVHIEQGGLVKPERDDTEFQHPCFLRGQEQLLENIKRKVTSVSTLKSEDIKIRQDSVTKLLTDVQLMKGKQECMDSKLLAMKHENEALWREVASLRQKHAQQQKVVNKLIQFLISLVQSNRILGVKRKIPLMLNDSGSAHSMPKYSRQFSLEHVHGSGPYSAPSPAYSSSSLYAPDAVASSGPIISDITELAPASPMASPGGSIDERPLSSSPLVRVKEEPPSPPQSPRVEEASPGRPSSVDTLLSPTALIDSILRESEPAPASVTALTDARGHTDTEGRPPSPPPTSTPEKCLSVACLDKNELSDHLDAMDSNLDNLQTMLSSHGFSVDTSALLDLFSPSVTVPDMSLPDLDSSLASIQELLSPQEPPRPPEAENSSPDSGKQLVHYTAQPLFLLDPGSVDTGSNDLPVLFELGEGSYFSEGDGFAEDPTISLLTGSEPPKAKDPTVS
CRX, sequence (O43186 whole entry): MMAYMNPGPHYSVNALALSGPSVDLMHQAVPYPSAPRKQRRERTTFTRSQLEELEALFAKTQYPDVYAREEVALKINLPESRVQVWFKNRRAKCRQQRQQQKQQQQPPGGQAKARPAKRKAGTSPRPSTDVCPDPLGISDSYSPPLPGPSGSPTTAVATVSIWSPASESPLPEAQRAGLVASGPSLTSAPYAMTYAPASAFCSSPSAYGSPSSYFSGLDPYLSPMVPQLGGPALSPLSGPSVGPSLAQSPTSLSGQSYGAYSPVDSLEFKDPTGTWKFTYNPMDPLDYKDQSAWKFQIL
ELF1, sequence (P32519 whole entry): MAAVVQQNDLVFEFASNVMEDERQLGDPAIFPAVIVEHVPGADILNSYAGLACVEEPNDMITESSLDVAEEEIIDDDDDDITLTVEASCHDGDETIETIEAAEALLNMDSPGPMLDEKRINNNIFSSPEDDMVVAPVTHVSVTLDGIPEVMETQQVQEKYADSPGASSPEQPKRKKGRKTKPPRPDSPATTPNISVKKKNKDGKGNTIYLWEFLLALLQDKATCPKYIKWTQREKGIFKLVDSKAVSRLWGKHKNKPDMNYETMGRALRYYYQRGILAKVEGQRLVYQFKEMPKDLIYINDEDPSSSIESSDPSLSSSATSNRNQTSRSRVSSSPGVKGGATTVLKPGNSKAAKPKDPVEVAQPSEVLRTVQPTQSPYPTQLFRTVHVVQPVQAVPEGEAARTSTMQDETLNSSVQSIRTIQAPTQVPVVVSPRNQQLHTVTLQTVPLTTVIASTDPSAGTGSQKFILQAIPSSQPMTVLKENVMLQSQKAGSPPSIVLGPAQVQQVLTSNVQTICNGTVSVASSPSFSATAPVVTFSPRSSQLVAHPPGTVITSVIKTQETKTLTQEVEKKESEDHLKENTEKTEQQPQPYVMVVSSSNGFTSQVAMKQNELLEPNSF
ETV1, sequence (P50549 whole entry): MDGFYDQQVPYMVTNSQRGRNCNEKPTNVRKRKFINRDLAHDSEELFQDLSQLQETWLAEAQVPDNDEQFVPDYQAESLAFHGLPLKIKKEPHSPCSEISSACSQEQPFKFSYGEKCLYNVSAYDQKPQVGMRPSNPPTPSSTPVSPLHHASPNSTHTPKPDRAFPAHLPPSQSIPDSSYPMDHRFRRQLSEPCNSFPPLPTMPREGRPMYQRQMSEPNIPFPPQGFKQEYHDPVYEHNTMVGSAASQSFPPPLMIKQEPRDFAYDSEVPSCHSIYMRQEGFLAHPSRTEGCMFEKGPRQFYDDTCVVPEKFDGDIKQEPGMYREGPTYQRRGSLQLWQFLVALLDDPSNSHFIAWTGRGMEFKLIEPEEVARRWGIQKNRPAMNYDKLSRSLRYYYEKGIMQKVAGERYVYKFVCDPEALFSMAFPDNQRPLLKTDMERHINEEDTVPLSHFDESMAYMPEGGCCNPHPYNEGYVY
ETV5, sequence (P41161 whole entry): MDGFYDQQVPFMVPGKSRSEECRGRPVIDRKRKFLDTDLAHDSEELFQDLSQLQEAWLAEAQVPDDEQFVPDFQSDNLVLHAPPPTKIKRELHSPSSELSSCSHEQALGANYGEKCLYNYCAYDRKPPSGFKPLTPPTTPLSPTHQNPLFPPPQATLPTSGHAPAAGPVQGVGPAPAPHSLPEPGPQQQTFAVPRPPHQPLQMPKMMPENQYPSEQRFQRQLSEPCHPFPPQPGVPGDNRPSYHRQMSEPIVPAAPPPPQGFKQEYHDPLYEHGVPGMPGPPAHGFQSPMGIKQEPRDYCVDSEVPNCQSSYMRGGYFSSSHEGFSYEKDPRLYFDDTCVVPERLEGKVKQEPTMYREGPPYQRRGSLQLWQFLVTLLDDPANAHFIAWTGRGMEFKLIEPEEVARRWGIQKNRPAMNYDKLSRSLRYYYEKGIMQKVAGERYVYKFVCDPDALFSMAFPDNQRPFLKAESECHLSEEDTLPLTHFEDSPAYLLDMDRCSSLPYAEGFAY
SPIB, sequence (Q01892 whole entry): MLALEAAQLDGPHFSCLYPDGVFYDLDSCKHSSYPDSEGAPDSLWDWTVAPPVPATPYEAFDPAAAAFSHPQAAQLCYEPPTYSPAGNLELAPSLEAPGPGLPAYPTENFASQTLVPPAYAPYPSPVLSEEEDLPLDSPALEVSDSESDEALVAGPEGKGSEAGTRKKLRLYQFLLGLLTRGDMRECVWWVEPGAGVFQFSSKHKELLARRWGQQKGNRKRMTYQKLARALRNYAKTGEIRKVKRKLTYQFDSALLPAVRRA

For the sequence CGGCTA, the binding signal in the test with FLI1 was 1.16 fold enrichment (6-mer frequency, TF over GST control); in the test with ELK1 it was 1.14 fold enrichment (6-mer frequency, TF over GST control); with GABPA, 1.1 fold enrichment (6-mer frequency, TF over GST control); in the test with ERG, 1.1 fold enrichment (6-mer frequency, TF over GST control); with ELF1 it was 1.15 fold enrichment (6-mer frequency, TF over GST control); with EHF, 1.13 fold enrichment (6-mer frequency, TF over GST control). Further, the binding signal with SPI1 is 1.16 fold enrichment (6-mer frequency, TF over GST control); with SPIB it was 1.21 fold enrichment (6-mer frequency, TF over GST control); with ELK3 it was 1.02 fold enrichment (6-mer frequency, TF over GST control); with FEV it was 1.23 fold enrichment (6-mer frequency, TF over GST control); with ETV5, 1.19 fold enrichment (6-mer frequency, TF over GST control); in the test with HSF1 it was 1.07 fold enrichment (6-mer frequency, TF over GST control). Besides, the binding signal with ELF4 is 1.07 fold enrichment (6-mer frequency, TF over GST control); in the test with ELK4, 1.11 fold enrichment (6-mer frequency, TF over GST control); with ELF3 it was 1.05 fold enrichment (6-mer frequency, TF over GST control); in the test with CRX, 1.18 fold enrichment (6-mer frequency, TF over GST control); in the test with ETV1, 1.2 fold enrichment (6-mer frequency, TF over GST control).

In the case of TAGATC, the binding signal is 1.05 fold enrichment (6-mer frequency, TF over GST control) with FLI1; 1.14 fold enrichment (6-mer frequency, TF over GST control) in the test with ELK1; 1 fold enrichment (6-mer frequency, TF over GST control) in the test with ERG; 1.06 fold enrichment (6-mer frequency, TF over GST control) with ELF1; 1.04 fold enrichment (6-mer frequency, TF over GST control) with EHF; 1.21 fold enrichment (6-mer frequency, TF over GST control) with ELK3. Besides, the binding signal with FEV was 1.06 fold enrichment (6-mer frequency, TF over GST control); with ETV5, 1.06 fold enrichment (6-mer frequency, TF over GST control); in the test with HSF1, 1.49 fold enrichment (6-mer frequency, TF over GST control); with ELF4, 1.13 fold enrichment (6-mer frequency, TF over GST control); in the test with ETV2, 1.2 fold enrichment (6-mer frequency, TF over GST control); with CRX, 1.51 fold enrichment (6-mer frequency, TF over GST control). Moreover, in the test with ETV1, the binding signal was 1.04 fold enrichment (6-mer frequency, TF over GST control).

For the origin of these results see article PMC7862700, “An all-to-all approach to the identification of sequence-specific readers for epigenetic DNA modifications on cytosine”.
